{
  "source": "PubChem BioAssay (EPA / NIEHS)",
  "note": "Where “and” joins values, the source holds several entries; their conditions need not be identical. Equal values may be shown once. Calls of active or inactive are those of the source. Rule for the calls: active = hit-call score of the fitted dose curve at least 0.9, where 1 is the maximum; inactive = score below 0.9.",
  "data": [
    {"read-out": "Apoptosis regulator Bcl-2 (Homo sapiens) (UniProt P10415)", "test": "LTEA_HepaRG_BCL2: Life Technologies and Expression Analysis (LTEA) Assay for Bcl-2 gene using HepaRG (AID 2283475);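 note: BCL2 transcript by TaqMan qRT-PCR normalised to ACTB GAPDH and POLR2A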", "details": "mRNA level, 48 h; actives raise or lower the signal", "description": "LTEA_HepaRG is a cell based, multiplexed-readout assay that uses HepaRG, a human liver cell line, with measurements taken at 48 hours after chemical dosing on a 96-well plate.LTEA_HepaRG_BCL2 is one of 102 assay component(s) measured in the LTEA HepaRG cell culture assay. It is a marker of Cell proliferation, survival, death.Data from the assay component LTEA_HepaRG_BCL2 was analyzed into 1 endpoint. This assay endpoint, LTEA_HepaRG_BCL2, was analyzed with bidirectional fitting relative to DMSO as the negative control and baseline of activity. Using a type of inducible reporter, measures of mRNA induction for gain or loss-of-signal activity can be used to understand regulation of transcription factor activity. To generalize the intended target to other relatable targets, this assay endpoint is annotated to the cell cycle intended target family, where the subfamily is Cell proliferation, survival, death.\nA total of 1060 chemcials from the ToxCast library were tested in eight-point concentration-response experiments. Cell culture and cytotoxicity assays were conducted at Thermo Fisher Scientific's Custom Services facility (Madison, WI). A single lot of human HepaRG cells (Thermo Fisher Scientific, Frederick, MD) was used for the cell culture experiments. 96-well format collagen type I coated plates of human HepaRG cells were prepared using established methods. Briefly, cryopreserved HepaRG cells were thawed, plated at a density of approximately 100,000 cells/well in HepaRG Thaw, Plate, and General Purpose media (HPRG770, Thermo Fisher Scientific), and incubated for 48 hours. 0.5% DMSO was selected as vehicle control to balance the requisite need of DMSO in HepaRG cultures to maintain differentiation (for example, baseline metabolism, proportions of hepatocytes vs. cholangiocytes), while enabling further hepatic receptor pathway activation (for example, PXR and CAR) in response to chemical exposure. 48 hours after plating, the culture medium was replaced with HepaRG Serum-Free Incudtion Media. Cells were exposed to each test chemical in duplicate and maintained in CO2 incubators for another 48 hours. Chemical plates were thawed to room temperature and 200x concentrations of treatment groups were prepared. 8-point conentration-reponse curves were made with the highest exposure at 100 uM, followed by half-log dilutions, all in 0.5% DMSO. Each test plate contained variouse controls, induction positive controls (1mM phenobarbital), cytotoxicity positive controls ([…] aflatoxin B1), vehicle controls (0.5% DMSO), and total lysis controls (0.5% DMSO). Cell morphology images were taken using an Essen IncuCyte FLR automated microscope, with six 96-well plates imaged in about 24 minutes. Images were captured and exported and JPEG files. Spent culture media was transfered to black-well plates for the LDH assay, and remaining media was sorted at -80 C for later use. Cells were treated with RLT buffer and frozen until shipped for gene expression analysis. Total RNA was isolated from the cell suspension in 75 uL of Buffer RLT (Qiagen, Germantown, MD 20874) by Quintiles/Expression Analysis (Durham, NC) using a custom isolation procedure. Total RNA from each plate well was transferred to a preamplification plate. Fluidigm's 96.96 Dynamic ArrayTM (Fluidigm, Amsterdam, the Netherlands) technology was used for gene expression analyses by quantitative reverse transcription polymerase chain reaction (qRT-PCR, performed by Quintiles/Expression Analysis, Durham, NC)89. Standard TaqManTM Assays (Applied Biosystems/ThermoFisher Scientific, Foster City, CA) were used to assess the expression of 93 genes selected based on their selectivity and sensitivity to important hepatic receptors known to be modulated by environmental chemicals; importance in human hepatocyte functionality; and hepatotoxicity. […]", "values": [
      {"smiles": "CCOC(=O)c1ccc(O)cc1", "outcome": "inactive"},
      {"smiles": "CCNc1nc(N)nc(Cl)n1", "outcome": "inactive"},
      {"smiles": "CCCOC(=O)NCCCN(C)C", "outcome": "inactive"},
      {"smiles": "c1ccc(Nc2ccccc2)cc1", "outcome": "inactive"},
      {"smiles": "N[C@@H](Cc1cc(I)c(Oc2ccc(O)c(I)c2)c(I)c1)C(=O)O", "outcome": "inactive"},
      {"smiles": "C#C[C@]1(O)CC[C@H]2[C@@H]3CCC4=CC(=O)CC[C@@H]4[C@H]3CC[C@@]21CC", "outcome": "inactive"},
      {"smiles": "S=C([S-])NCCNC(=S)[S-].[Mn+2]", "outcome": "inactive"},
      {"smiles": "CCSC(=O)N(CC(C)C)CC(C)C", "outcome": "inactive"},
      {"smiles": "O=C(O)c1ccccc1", "outcome": "inactive"},
      {"smiles": "COC(=O)c1ccccc1C(=O)O", "outcome": "inactive"},
      {"smiles": "CCCCOCCOCCOCc1cc2c(cc1CCC)OCO2", "outcome": "inactive"},
      {"smiles": "C[C@]12C[C@H](O)[C@H]3[C@@H](CCC4=CC(=O)CC[C@@]43C)[C@@H]1CC[C@@H]2C(=O)CO", "outcome": "inactive"},
      {"smiles": "C[C@]12CC[C@@H]3c4ccc(O)cc4C[C@@H](CCCCCCCCCS(=O)CCCC(F)(F)C(F)(F)F)[C@H]3[C@@H]1CC[C@@H]2O", "note": "(stereo not given in full)", "AC50": "0.0469 µM (active)"},
      {"smiles": "CN(C)C(=O)Nc1ccc(Cl)c(Cl)c1", "outcome": "inactive"},
      {"smiles": "CCOC(=O)NCCOc1ccc(Oc2ccccc2)cc1", "AC50": "82.1 µM (active)"},
      {"smiles": "COc1c(Cl)ccc(Cl)c1C(=O)O", "outcome": "inactive"},
      {"smiles": "C=CCOC(Cn1ccnc1)c1ccc(Cl)cc1Cl", "note": "(stereo not given)", "AC50": "13.7 µM (active)"},
      {"smiles": "CC(C)CCCCCCc1ccc(O)cc1", "outcome": "inactive"},
      {"smiles": "S=C(S)NCCNC(=S)S.[Mn+2].[S-]C([S-])=NCCN=C([S-])[S-].[Zn+2]", "AC50": "163 nM (active) and 351 nM (active) and 509 nM (active)"},
      {"smiles": "CCC(C)OC(=O)N1CCCCC1CCO", "note": "(stereo not given)", "outcome": "inactive"},
      {"smiles": "N#CSCSc1nc2ccccc2s1", "outcome": "inactive"},
      {"smiles": "CCCCOC(=O)C(C)Oc1ccc(Oc2ccc(C(F)(F)F)cn2)cc1", "note": "(stereo not given)", "outcome": "inactive"},
      {"smiles": "C#CCOC(=O)[C@@H](C)Oc1ccc(Oc2ncc(Cl)cc2F)cc1", "outcome": "inactive"},
      {"smiles": "CCOC(=O)C(C)Oc1ccc(Oc2cnc3cc(Cl)ccc3n2)cc1", "note": "(stereo not given)", "outcome": "inactive"},
      {"smiles": "CCN(CC)C(=O)c1cccc(C)c1", "outcome": "inactive"},
      {"smiles": "c1ccc2[nH]c(-c3cscn3)nc2c1", "outcome": "inactive"},
      {"smiles": "CCCCCOC(=O)COc1cc(N2C(=O)C3=C(CCCC3)C2=O)c(F)cc1Cl", "outcome": "inactive"},
      {"smiles": "CC(C)(C)[C@@H](O)[C@@H](Cc1ccc(Cl)cc1)n1cncn1", "outcome": "inactive"},
      {"smiles": "CCCN(CCC)C(=O)SCC", "outcome": "inactive"},
      {"smiles": "CC(=O)[C@H]1CC[C@H]2[C@@H]3CCC4=CC(=O)CC[C@]4(C)[C@H]3CC[C@]12C", "AC50": "23 µM (active)"},
      {"smiles": "CCN(Cc1c(F)cccc1Cl)c1c([N+](=O)[O-])cc(C(F)(F)F)cc1[N+](=O)[O-]", "outcome": "inactive"},
      {"smiles": "Cc1nn(C)c(Oc2ccccc2)c1C=NOCc1ccc(C(=O)OC(C)(C)C)cc1", "AC50": "7.02 µM (active)"},
      {"smiles": "CCCCOC(=O)[C@@H](C)Oc1ccc(Oc2ccc(C(F)(F)F)cn2)cc1", "outcome": "inactive"},
      {"smiles": "CCCOC(=O)c1ccc(C(=O)OCCC)nc1", "outcome": "inactive"},
      {"smiles": "CC(=O)S[C@@H]1CC2=CC(=O)CC[C@]2(C)[C@H]2CC[C@@]3(C)[C@@H](CC[C@@]34CCC(=O)O4)[C@H]12", "outcome": "inactive"},
      {"smiles": "CCCN(CCC)c1c([N+](=O)[O-])cc(C(F)(F)F)c(N)c1[N+](=O)[O-]", "outcome": "inactive"},
      {"smiles": "CSC(=O)c1cccc2nnsc12", "outcome": "inactive"},
      {"smiles": "O=C(O)C1(C(=O)Nc2ccc(Cl)cc2Cl)CC1", "outcome": "inactive"},
      {"smiles": "CCOC(=O)C(C)Oc1ccc(Oc2nc3ccc(Cl)cc3o2)cc1", "note": "(stereo not given)", "outcome": "inactive"},
      {"smiles": "CCCCCCC(C)OC(=O)COc1nc(F)c(Cl)c(N)c1Cl", "note": "(stereo not given)", "outcome": "inactive"}
    ]}
  ]
}
